Results on 40 sequences are retold here after the supplement of paper PMC6555819.

The subject of this test is PPARg:RXRa 270nM:90nM, anti-RXR (NR concentration 270 nM, RXRa partner concentration 90 nM). Nature of the test: PBM binding z-score (relative to random genomic background probes); higher = stronger binding; sequences stand for … in GC…GCGATTGACAGCGTAGAATGAAGG
A digest of the protocol:
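For binding z-scores, the reference was random background probes on custom Agilent 4×180K protein-binding microarrays. These arrays were incubated 1 h with ligand-free nuclear receptor dimers in PBS pH 7.4, 2% milk, 0.02% Triton X-100, 1 mM DTT, 0.2 mg/mL BSA and 0.4 mg/ml salmon testes DNA. Fluorescence was scanned after antibody detection of each partner (one per run) and regression-normalized.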
CGAACGAGGTCATTGACAGGACAGTGAATAGTAA had a PBM binding z-score of 6.46. For TCTAGTTGGTCACGGAGGGCACACACGACGGGTA the value was 2.05; for AGAATGAGGTCATTAAGATCAGGGAATTGCGGTC, 6.63. For CGCACTAGGTCATCCAGGACAGTGAATACATTGA the value was 6.27; for TAGCCTAGGTCATGCGGCCCAGTATAGTGTCGGC, 2.49. Under GATACAGGGTCAGCTACAGGCCAGAGTATGGAAA stands 3.43; under ATCGAAAGGTCGACGCGGTGAGTATACACCGTTT, 2.54; under CCTGCTAGGTCATGGTCAGCGAATCTACAGTATG, 2.69. GCTGCTAGGTCAACTGATGGTCACCTAAAGCTCG: the PBM binding z-score is 3.59. For CCGACTGGGGCAAGGTCACCATAACGCACAGCCA the value was 4.63; for TCTCGGAGGACACCAAAGGTCAGAGCTCGACATC, 3.71; for AGTCAAAGTGCATCTAGGTAACGTAAGATATGCT, 2.08. For CCTACTGGGCCAAAAAGTTCATTGATGCCGATAA the value was 1.53; for ATTTGTAGGTTACATCCGGGTCATTCAGGCTATG, 4.28; for CGAACTAGGTCACCCAGGACAGTGAATACATTGA, 6.66. Under CGTCCGAGGTCATAGGAGGTCAGTGAAGACAGAT stands 6.5. The sequence CCTAGTTGTTCAGGAGGTCACACACCGGATATGA gave a PBM binding z-score of 2.98.

Regarding CGAACTACGTCATCCAGGACAGTGAATACATTGA, the PBM binding z-score was -0.106. For AATAAAGGGTCATCGTAGGCCAGAGTACGCACAG the value was 6.58; for CGTCAAAGTCCAAGGTAACGTAACAGAAAGCAGC, 0.296.

The sequence TAGCCTAGGTCATACAGGGGCCAGTATAGAAAGC showed a PBM binding z-score of 2.35. Under CGAACAAGGTCATTGACAGGACAGTGAATAGTAA stands 5.66; under ATATGTAGGTTAGCTGGGGTCATTCACACTAGGC, 5.14; under CGTCCAAGGACAATGCTAGGTCAGTGAAAGCATT, -0.429. For CGAACGAGGTCATGAGTTGATAGCAAATGCCGAT the value was 6.94; for AGAATGAGGTCAAGATCAGGGAAACAGAATACAT, 6.96. Under CGTCCAAGGTTAAGGTCAGTGAAAGAGACTCGAA stands 2.6. CATACAGGGTCGGCTAGGCCAGAGTAGGGACGGC: the PBM binding z-score is -0.0886.

Consider CCTACTGGGCCAAAGAGGTCATTGATGCCGATAA, for which the PBM binding z-score is 4.73. Under ATATGTAGGTTAGGGTCAGTCAGAAAGTAGGGAA stands 5.54.

Regarding AGTCAAAGTTTATCTAGGTAACGTAAGATATGCT, the PBM binding z-score came to 2.51. For TAGCCTAGGTCATGCGGGACAGTATAGTGTCGGC the value was 2.57; for ACTTAAGGGTCAACGAGGTTATAGCACGCGTATA, 6.95. For TAGCCTAGTTCATTCAGGGGCCAGTATAGAAAGC the value was 0.273; for CGAACAAGGTCATCCAGGACAGTGAATACATTGA, 6.17. For CGTCCGAGGTCAAGGTCAGTGAAAGAGACTCGAA the value was 7.45; for TAGCCGAGGTCATTCAGGGGCCAGTATAGAAAGC, 5.81; for CCTACTCGGCCAAAAAGGTCATTGATGCCGATAA, 3.11. Regarding CCTTACGGGTCCCTCCAGGTTATAGCATCGGAGT, the PBM binding z-score was -0.6. AACGAAAGGTCGAAGGTGAGTATACCCACCCGAA showed a PBM binding z-score of 4.9.
